Laboratory results published in PMC5540273 (PLoS ONE, 2017).

Experiments:
Settings in all cases: concentration: 1 μM, replicates: in singlicate; n = 1
[1] = system: T1, PRKR
T1 construct: gene EIF2AK2

[2] = system: PRKX
[3] = system: PRP4
[4] = system: T2, PYK2
T2 construct: gene PTK2B

[5] = system: QSK
[6] = system: RAF1
[7] = system: RET
[8] = system: RIOK1
[9] = system: RIOK2
[10] = system: RIOK3
[11] = system: RIPK1
[12] = system: RIPK2
[13] = system: RIPK4
[14] = system: RIPK5
[15] = system: ROCK1
[16] = system: ROCK2
[17] = system: ROS1
[18] = system: RPS6KA4(Kin.Dom.1-N-terminal)
[19] = system: RPS6KA4(Kin.Dom.2-C-terminal)
[20] = system: RPS6KA5(Kin.Dom.1-N-terminal)
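Further: KINOMEscan kinase panel screen.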

SMILES | %Inh [1] [%] | %Inh [2] [%] | %Inh [3] [%] | %Inh [4] [%] | %Inh [5] [%] | %Inh [6] [%] | %Inh [7] [%] | %Inh [8] [%] | %Inh [9] [%] | %Inh [10] [%] | %Inh [11] [%] | %Inh [12] [%] | %Inh [13] [%] | %Inh [14] [%] | %Inh [15] [%] | %Inh [16] [%] | %Inh [17] [%] | %Inh [18] [%] | %Inh [19] [%] | %Inh [20] [%]
OCCOCCn1ccc2ncnc(Nc3ccc(Oc4cccc(Cl)c4)c(Cl)c3)c21 | 0 | 3 | 9 | 0 | 0 | 5 | 0 | 0 | 0 | 0 | 0 | 48 | 0 | 0 | 0 | 0 | 0 | 17 | 0 | 0
COc1ccc(Nc2nccc(N3CCC(NC(=O)c4cccc(NC(C)=O)c4)C3)n2)cc1 (stereo not drawn) [GSK1379732] | 0 | 0 | 48 | 0 | 0 | 0 | 0 | 37 | 0 | 0 | 21 | 7 | 0 | 0 | 33 | 50 | 8 | 21 | 0 | 9
Cc1ccc(O)cc1Nc1cc(C(F)(F)F)nc2ccc(-c3ccncc3)cc12 [GW630823] | 0 | 8 | 0 | 17 | 0 | 0 | 9 | 14 | 0 | 13 | 13 | 17 | 0 | 15 | 0 | 0 | 5 | 8 | 0 | 0
Nc1nc(-c2cccnc2)c(-c2ccnc3ccccc23)s1 [GW684083] | 0 | 31 | 19 | 16 | 5 | 11 | 0 | 30 | 38 | 0 | 0 | 10 | 0 | 2 | 44 | 32 | 25 | 0 | 0 | 26
Fc1ccc(-c2ncn(CCCNCc3ccccc3)c2-c2ccncc2)cc1 | 0 | 0 | 17 | 1 | 1 | 0 | 18 | 0 | 11 | 28 | 9 | 0 | 29 | 26 | 27 | 32 | 0 | 0 | 32 | 0
Fc1cccc(COc2ccc(Nc3ncnc4sc(-c5ccc[nH]5)cc34)cc2Cl)c1 [GW707818] | 3 | 4 | 25 | 0 | 0 | 18 | 14 | 22 | 0 | 40 | 34 | 31 | 0 | 16 | 27 | 21 | 8 | 10 | 0 | 99.9
CN1CCC(n2cnc(-c3ccc(F)cc3)c2-c2ccnc(NC3CCNCC3)n2)CC1 [SB-229482] | 0 | 0 | 0 | 11 | 0 | 46 | 20 | 25 | 8 | 22 | 0 | 0 | 45 | 7 | 35 | 25 | 0 | 14 | 0 | 1
N#Cc1ccc(Oc2ccc(Nc3ncnc4cc[nH]c34)cc2Cl)cc1 | 0 | 7 | 0 | 10 | 0 | 0 | 19 | 21 | 8 | 1 | 2 | 26 | 0 | 6 | 2 | 0 | 0 | 0 | 8 | 20
CN1c2ccc(-c3ccc(C(=O)NCCO)cc3)cc2-c2[nH]ncc2S1(=O)=O | 1 | 0 | 0 | 6 | 5 | 0 | 13 | 30 | 22 | 17 | 1 | 13 | 0 | 27 | 0 | 41 | 8 | 25 | 49 | 0
O=C(NCCCN1CCCC1=O)c1cnc(NCc2cc(Cl)ccc2Cl)nc1NC1CCNCC1 | 0 | 0 | 2 | 0 | 0 | 0 | 8 | 0 | 0 | 8 | 0 | 0 | 0 | 0 | 0 | 0 | 0 | 15 | 0 | 0
O=C(Nc1ccccc1)Nc1ccc(Oc2ccc3nccn3n2)cc1 | 0 | 0 | 0 | 0 | 0 | 31 | 0 | 49 | 0 | 0 | 11 | 88 | 0 | 0 | 0 | 0 | 0 | 50 | 0 | 0
Nc1nccc2scc(-c3ccc4c(c3)CCN4C(=O)Cc3cc(F)ccc3F)c12 [GSK2587663] | 0 | 1 | 10 | 6 | 16 | 18 | 65 | 25 | 3 | 0 | 83 | 3 | 0 | 0 | 28 | 12 | 16 | 14 | 0 | 15
